Compound activity deposited in PubChem BioAssay by National Center for Advancing Translational Sciences (NCATS).
HCV inh: HCV inhibition. Huh7.5.1 HCVcc-Cre infection, luciferase reporter, 44 h. Potency, µM (titrated, usually from 41.8 µM), usual class: inhibitors. 340,000 tested, 3.4% active. AID 651820; active = well fitted inhibition curve with a large enough effect; inconclusive = small, poorly fitted or top-dose-only effect, or another doubt; inactive = no such curve, though single readings can be large or run the other way
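HCVcc-Cre virus at an moi near 0.5 was added right after compound to cells cultured 4 h from seeding (1,000 cells/well). Luciferase activity was determined 44 h later, 15 min after substrate addition at RT.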
Marburg entry inh: inhibitors of Marburg virus binding or cell entry. Marburg virus pseudotyped entry inhibition, cell reporter. 300,000 tested, 1.8% active. AID 540276. Potency, µM (doses to about 37.8 µM), actives largely listed as inhibitors; calls by dose curve; tested in HEK293 cells
HCMV inh: inhibitors of human cytomegalovirus; HFF cells, HCMV-luciferase reporter, 72 h; hits give low values; activity change, negative = inhibition, % at 57.5 µM; AID 1259415; 410,000 tested, 4.5% active; in the data active = activity change below about -60%; inconclusive = no clear call, values can overlap the other calls; inactive = above about -39%
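Two compound doses tested in HFFs infected with HCMV-luciferase, MOI 1 PFU/cell, 72 h at 37C. Lysate luminescence read with OneGlo; data normalized against buffer-only and 10uM Salinomycin inhibitor controls.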
FMDV inh: antivirals against foot and mouth disease virus | 410,000 tested, 1.2% active | Potency, µM (titrated, usually from 57.9 µM), usual class: inhibitors | FMDV antiviral cell-based qHTS; calls by dose curve; tested in HEK293T cells; note: read-out not given here; nearly all actives have a fitted effect of over 45% in size
Lassa entry inh: inhibitors of Lassa virus binding or cell entry; Lassa virus pseudotype entry inhibition, cell reporter; 300,000 tested, 1.2% active; Potency, µM (series often up to 37.9 µM), actives largely listed as inhibitors; calls by dose curve; tested in HEK293 cells; note: nearly all actives have a fitted effect of over 50% in size
Of the large screens only hits and unclear results are named; the others gave an inactive call. This is a sample that favours compounds with a hit; in the whole collection about 7.9% have one here.

Oc1cccc(C(=S)N2CCCCC2)c1	HCMV inh inconclusive
CCN(CC)S(=O)(=O)c1ccc(NC2c3ccccc3C(=O)N2c2ccc(C)cn2)cc1 (stereo not given)	HCV inh 14µM (no result: Marburg entry inh, Lassa entry inh)
CCOc1ccc(CNS(=O)(=O)c2cc3c(cc2C)NC(=O)CO3)cc1OC	none (no result: HCV inh, Marburg entry inh)
CC(C)Cn1c(O)c(/C=C2\C=NN=C2c2ccccc2)sc1=S	HCV inh inconclusive, Marburg entry inh inconclusive, Lassa entry inh 13µM
Cc1ccc(-c2nnc(SCC(=O)N(C)C)nc2-c2ccc(C)cc2)cc1	Marburg entry inh inconclusive, HCMV inh -60
COc1cccc(C(=O)N=c2sc3c(C)ccc(OC)c3n2C)c1	HCV inh inconclusive (no result: Marburg entry inh, Lassa entry inh)
NC(=O)c1oc2ccccc2c1NC(=O)c1ccc([N+](=O)[O-])o1	HCV inh inconclusive, Marburg entry inh inconclusive, HCMV inh -102, Lassa entry inh inconclusive
COC(=O)C1=C(C)N(Cc2ccccc2)C(=O)NC1CCc1ccccc1 (stereo not given)	none (no result: HCV inh, HCMV inh, FMDV inh, Lassa entry inh)
CS(=O)(=O)c1nc(-c2ccc(F)cc2)cc(C(F)(F)F)n1	HCV inh 6.3µM, Marburg entry inh inconclusive, HCMV inh -99, FMDV inh 28µM, Lassa entry inh inconclusive
C=CC[C@@H]1C=CC(ON=C(C)CCC(=O)OC[C@H]2O[C@H](C#Cc3ccccc3)C=C[C@H]2Oc2ccc(C)cc2)[C@H](CO)O1 (stereo not given in full)	none (no result: HCV inh, HCMV inh, FMDV inh, Lassa entry inh)
CCCOc1cccc(C(=O)N(Cc2ccccc2)C2CCS(=O)(=O)C2)c1 (stereo not given)	Marburg entry inh inconclusive, HCMV inh -65.7, Lassa entry inh inconclusive
CN(C)S(=O)(=O)c1ccc(C(=O)Nc2nnc(-c3cccs3)o2)cc1	HCV inh inconclusive, HCMV inh inconclusive (no result: Marburg entry inh, Lassa entry inh)
COc1cccc(Cn2ccn(-c3ccc(F)cc3)c(=O)c2=O)c1	none (no result: HCV inh, Marburg entry inh)
Cn1nnnc1SCCCNCc1ccccc1OCc1ccccc1F	Marburg entry inh inconclusive (no result: HCV inh)
COc1cccc(/C=N/NC(=O)c2cc(-c3ccccn3)nc3ccccc23)c1O	HCV inh 4µM, Marburg entry inh inconclusive, HCMV inh -63, Lassa entry inh inconclusive
CC(C)Nc1ncnc2c1ncn2[C@H]1CN(Cc2ccc3c(c2)OCO3)C[C@@H](CO)O1	none (no result: HCV inh, Marburg entry inh, Lassa entry inh)
Cc1ccc(C2N3CC4(C)CN2CC(c2ccccc2)(C3)C4=O)cc1 (stereo not given)	none (no result: HCV inh)
COc1ccc(N(C)S(=O)(=O)c2cccc(C(=O)OCC(=O)NCc3ccccc3OC)c2)cc1	Lassa entry inh inconclusive
Cc1ccc(SCC(=O)Nc2ccc(-c3nnc(-c4ccco4)o3)cc2)cc1	HCV inh 11µM, Marburg entry inh inconclusive, Lassa entry inh inconclusive
O=C(NC1CCC(n2cc(C(=O)NC3CC3)nn2)CC1)C(=O)c1ccccc1 (stereo not given)	none (no result: HCV inh, Marburg entry inh, HCMV inh, Lassa entry inh)
CC1=C(C(N)=O)C(c2cccc(Br)c2)n2nc(SCc3ccccc3)nc2N1 (stereo not given)	none (no result: HCV inh)
O=C(c1ccc(Cl)cc1)C1CCCN(Cc2cccn2-c2ccccn2)C1 (stereo not given)	Marburg entry inh 4µM, Lassa entry inh inconclusive
Cc1ccc2nc(Cl)c3cc(C(=O)N4CCCCC4)sc3c2c1	none (no result: HCV inh)
c1ccc(CNc2nc(N3CCN(Cc4ccccc4)CC3)nc3ccccc23)cc1	HCV inh inconclusive, Marburg entry inh inconclusive, FMDV inh inconclusive, Lassa entry inh inconclusive
Cc1cc(C(=O)N/N=C/c2ccc(C)o2)c2ccccc2n1	Marburg entry inh inconclusive, HCMV inh -63, Lassa entry inh inconclusive
O=C1CN(C(=O)/C=C/c2cccc(Cl)c2)c2ccccc2N1	HCV inh 14.1µM, Marburg entry inh inconclusive, Lassa entry inh inconclusive
O=C(Nc1cc(Cl)cc(Cl)c1)c1cc(S(=O)(=O)NC2CCCC2)ccc1F	HCMV inh inconclusive (no result: HCV inh, Marburg entry inh)
CCCCN(CC)CCCNC(=O)c1csc2c1CCCCC2	HCV inh 35µM, Marburg entry inh inconclusive, HCMV inh inconclusive, FMDV inh inconclusive
COc1ccc(CCNC(=O)c2ccc3c(Cl)c4c(nc3c2)CCCC4)c(OC)c1	HCMV inh -94.1, FMDV inh inconclusive (no result: HCV inh)
O=c1c(-c2ccccc2)coc2cc(O)cc(O)c12	none (no result: HCV inh, Marburg entry inh, HCMV inh, Lassa entry inh)
CCc1cccc(NS(=O)(=O)c2ccc3c(c2)N(CC(=O)OC)C(=O)CS3)c1	none (no result: HCV inh, Marburg entry inh)
Cc1ccc2c(c1)[C@H]1[C@H](CO2)[C@H](c2ccccc2)[C@]2(C)C(=O)Nc3ccc(F)cc3C(=O)N12	HCV inh inconclusive, FMDV inh inconclusive (no result: Marburg entry inh, Lassa entry inh)
CCOc1cc(NC(=O)C2CC2)c(OCC)cc1NC(=O)c1ccccc1OCC	HCV inh inconclusive, Marburg entry inh 10µM, Lassa entry inh inconclusive
CN(C)S(=O)(=O)c1cccc(NC(=S)N/N=C/c2cccc(O)c2)c1	FMDV inh inconclusive
CC(C)=NOc1cc(NC(=O)CCl)cc([N+](=O)[O-])c1	HCV inh 25µM, Marburg entry inh 23µM, HCMV inh -83, FMDV inh 7.9µM, Lassa entry inh 18µM
CC[n+]1c(-c2ccccc2)c2cc(N)ccc2c2ccc(N)cc21	HCV inh inconclusive, Marburg entry inh inconclusive, HCMV inh -100, FMDV inh 40µM, Lassa entry inh inconclusive
Cc1nn(-c2ccccc2)c(C)c1C(=O)OC(C)C(=O)NC1CCCCC1C (stereo not given)	HCV inh 11.2µM, HCMV inh inconclusive, FMDV inh inconclusive (no result: Marburg entry inh, Lassa entry inh)
COc1ccc(N(CC(=O)Nc2ccc(C)cc2)S(=O)(=O)c2c(C)noc2C)cc1	none (no result: Marburg entry inh, Lassa entry inh)
Cc1cc(C)nc(Nc2nc3ccccc3o2)n1	none
COc1ccc(S(=O)(=O)Nc2cc3c4c(oc3c3ccccc23)CCCC4=O)cc1	HCV inh inconclusive, Marburg entry inh inconclusive, Lassa entry inh 7.1µM
CC1CCc2c(sc3ncnc(N4CCOCC4)c23)C1 (stereo not given)	HCMV inh -65
COc1ccc(C(CC(=O)Nc2cc(OC)c(OC)c(OC)c2)N2Cc3ccccc3C2=O)cc1 (stereo not given)	none (no result: HCV inh, Marburg entry inh)
S=C(c1cn(CCOc2cccc3ccccc23)c2ccccc12)N1CCCC1	HCV inh inconclusive, HCMV inh -76.7, FMDV inh inconclusive
CN(NC(=O)c1cccc(Cl)c1)c1nc(-c2ccccc2)nnc1C(F)(F)F	FMDV inh inconclusive, Lassa entry inh inconclusive
C/C(=N\NC(=O)c1nnn(-c2nonc2N)c1CN(C)c1ccccc1)c1ccccn1	HCV inh 4.47µM (no result: Marburg entry inh, HCMV inh, Lassa entry inh)
COc1ccc(CNC(=O)c2[nH]c(C(F)(F)F)nc2-c2ccccc2)cc1OC	none (no result: HCV inh, Marburg entry inh, Lassa entry inh)
COc1cc(/C=N/Nc2ccc(C(=O)O)cc2)cc(OC)c1OC	none (no result: Marburg entry inh, Lassa entry inh)
O=C(/C=C/c1ccccc1)NC(NC(=S)Nc1cccc(O)c1)C(Cl)(Cl)Cl (stereo not given)	HCV inh inconclusive, Marburg entry inh inconclusive, FMDV inh inconclusive, Lassa entry inh inconclusive
CCC12CN3CC(C)(CN(C1)C3c1c(C)[nH]c3ccccc13)C2=O (stereo not given)	Lassa entry inh inconclusive (no result: HCV inh)
COc1ccc(C2c3ccc4ccccc4c3Oc3ncn(CCCN(C)C)c(=N)c32)cc1 (stereo not given)	HCV inh inconclusive, Marburg entry inh 1.8µM, HCMV inh -64, Lassa entry inh inconclusive
COc1ccc(/C=C/C(=O)OCC(=O)N2CC(=O)Nc3ccccc32)cc1	none
Cc1onc(-c2cccc(Cl)c2Cl)c1C(=O)O/N=C(\N)c1ccc([N+](=O)[O-])o1	HCV inh inconclusive, FMDV inh inconclusive
CCC1CN(Cc2cccn2-c2ccccn2)Cc2cc(OC)ccc2O1 (stereo not given)	none (no result: HCV inh, Marburg entry inh, HCMV inh, Lassa entry inh)
Cc1ccc(-c2nnc(SCC(N)=O)nc2-c2ccc(C)cc2)cc1	Marburg entry inh inconclusive, HCMV inh inconclusive (no result: Lassa entry inh)
